Shown are actives, neighbours in structure and some others; about 12% of the full set was active somewhere.
HP1b binding inh: HTS for Inhibitors of HP1-beta Chromodomain Interactions with Methylated Histone Tails; AlphaScreen HP1-beta / biotin-H3K9me3 peptide binding; Potency, µM (series often up to 114 µM), inactives show at the top dose activity change, negative = inhibition, actives largely listed as inhibitors; AID 540317, 2011; 390,000 compounds, 0.56% hits; Chromobox protein homolog 1 (Homo sapiens), P83916; further: potency means the concentration at half of the fitted maximal effect; nearly all actives have a fitted effect of over 70% in size
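Compound inhibition of the preformed complex between 50 nM HP1-beta and 50 nM biotinylated H3K9me3 peptide was read by AlphaScreen. Buffer was PBS pH 7.4 with 0.01% Tween-20. Incubations ran 30 min at room temperature, with 10 ug/mL donor/acceptor beads.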
PLK1 PBD inh: qHTS for Inhibitors of PLK1-PDB (polo-like kinase 1 - polo-box domain): Primary Screen; Serine/threonine-protein kinase PLK1 (Homo sapiens), P53350; Plk1 PBD binding of FITC phosphopeptide, fluorescence polarization; 360,000 compounds, 2.8% hits; Potency, µM, for the others: max response, negative = inhibition, hits mostly inhibitors; further: potency means the concentration at half of the fitted maximal effect; series mostly up to about 57 µM; on the % scale 0 is the no-effect control and ±100 the full control effect; nearly all actives have a fitted effect of over 65% in size
G9a inh: qHTS Assay for Inhibitors of Histone Lysine Methyltransferase G9a; 350,000 compounds, 8.8% hits; AID 504332, 2011; Potency, µM (doses to about 102 µM), inactives show at the highest dose activity, negative = inhibition, hits mostly inhibitors; G9a H3K9 monomethylation, AlphaScreen, 2 h; further: potency means the concentration at half of the fitted maximal effect; on the % scale 0 is the no-effect control and ±100 the full control effect; nearly all actives have a fitted effect of over 75% in size
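Using a bead-based AlphaScreen, monomethylated H3K9 product from 2 h room-temperature reactions (G9a 20 nM, peptide 500 nM, SAM 20 uM) was detected with 0.5 ug/mL rabbit anti-H3K9me1 antibody.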
JMJD2A Tudor: qHTS Assay for Inhibitors of JMJD2A-Tudor Domain; Lysine-specific demethylase 4A (Homo sapiens), O75164; AlphaScreen JMJD2A-Tudor / H3K4me3 peptide binding; Potency, µM (titrated, usually from 114 µM), inactives show at the top dose activity change, negative = inhibition, most hits filed as inhibitors; AID 504339, 2011; 390,000 compounds, 4.4% hits; further: potency means the concentration at half of the fitted maximal effect; on the % scale 0 is the no-effect control and ±100 the full control effect; nearly all actives have a fitted effect of over 50% in size
BAZ2B block: qHTS Assay for Inhibitors of BAZ2B; Bromodomain adjacent to zinc finger domain protein 2B (Homo sapiens), Q9UIF8; Potency, µM (doses to about 114 µM), without a hit: at the top dose activity change, negative = inhibition, most hits filed as inhibitors; AlphaScreen BAZ2B-H3K14Ac peptide displacement; 360,000 compounds, 4.4% hits; further: potency means the concentration at half of the fitted maximal effect; on the % scale 0 is the no-effect control and ±100 the full control effect; nearly all actives have a fitted effect of over 60% in size
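AlphaScreen displacement: compounds (up to 110uM) incubated 30 min at room temperature with a preformed 50 nM BAZ2B/50 nM biotinylated H3K14Ac peptide complex in PBS pH 7.4 with Tween-20. Donor and acceptor beads at 10 ug/mL final added, 20 min light-protected before reading.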
PI5P4K alpha inh: qHTS for Inhibitors of phosphatidylinositol 5-phosphate 4-kinase (PI5P4K); AID 652105, 2013; 330,000 compounds, 1.2% hits; PI5P4Kalpha enzyme, ADP-Glo luminescence, 60 min; hits give low values; max response, %; active means max response of -50% or lower; inconclusive means between -30% and -50%; inactive means -30% or higher; further: value at the top dose of about 77 µM; on the % scale 0 is the no-effect control and ±100 the full control effect
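ADP-Glo luminescence end-point after a 60 min room-temperature kinase reaction. PI5P4Kalpha and substrate in HEPES pH 7.4 buffer with EGTA, 0.1% CHAPS and 5% DMSO; ATP at 5 microM final.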
Starred values were filed as active, the others as inactive; ? = inconclusive; nt = not tested or not shown; ! = not active in a repeat; [ ] = remark or other dose. Unless noted, the call rests on the fitted dose curve; in most records, active means well fitted curve in the direction sought with a large enough effect; inconclusive means small, poorly fitted or top-dose-only effect, or another doubt; inactive means no such curve, though single readings can be large; an effect the other way counts as inactive or inconclusive.

SMILES	HP1b binding inh	PLK1 PBD inh	G9a inh	JMJD2A Tudor	BAZ2B block	PI5P4K alpha inh
O=C(Cc1nn[nH]n1)NCc1ccccc1Cl	29.9%	2.0%	-6.4%[12.7 µM]	-7.5%	50.1µM*	-8.2
O=C(Cn1c(CCCO)nc2ccccc21)Nc1ccccc1-c1ccccc1	-7.5%	-4.1%	10.3%	-13.1%	1.1%	-1.8
Nc1c(C(=O)c2ccc(Br)s2)oc2ccccc12	32.4%	-4.9%	44.7µM*	11.5%	-3.1%	13.4
CCN1CCN(c2cc(=O)n(C3CCCCC3)c(=O)[nH]2)CC1	57.7%	-3.5%	50.1µM*	7.6%	10.7%	4.5
C#CCOCCOCCOCCNc1nc(N2CCN(C(=O)CCCCCCCCCCNC(=O)[C@H]([C@@H](C)CC)n3cc(CCCCN=C(N)N)nn3)CC2)nc(N2CCN(C(=O)CCCCCCCCCCNC(=O)[C@H](CCCN=C(N)N)n3cc(C[C@@H](C)CC)nn3)CC2)n1	nt	nt	2.1%[2.33 µM]	nt	50.1µM*	nt
CCOc1ccc(CN(CCC#N)C(=S)NC(=O)c2ccccc2)cc1	36.5%	-6.3%	1.41µM*	-24.5%	-36.9%	-2.2
CN=c1scc(C)n1/N=C/c1cc(Br)c(O)c(OC)c1	-19.0%	-6.8%	7.94µM*	?	39.8µM*	-5.9
Nc1ccc(Sc2ccccc2)nc1	0.7%	-3.7%	nt	-14.8%	nt	0.9
Cc1ccc(-c2nc3ccccc3o2)cc1NC(=S)NC(=O)c1cc2ccccc2o1	24.7%	-6.5%	50.1µM*	0.3%	0.4%	1.3
CCOc1ccc(C2N3CC4(C(C)C)CN2CC(C(C)C)(C3)C4=O)cc1OC (stereo not drawn)	22.4%	nt	-7.9%[59 µM]	-23.6%	-15.7%	nt
N/C(=N\OS(=O)(=O)c1ccccc1)c1ccccn1	44.0%	-0.8%	?	3.55µM*	22.4µM*	1.4
O=C(CCS(=O)(=O)c1ccc(Br)cc1)NCc1ccco1	42.5%	-4.6%	-21.4%[59 µM]	2.3%	50.1µM*	-0.3
COc1ccccc1N1CCN(CCCCNS(=O)(=O)c2cccc3c(N(C)C)cccc23)CC1	nt	nt	26.7µM*	nt	nt	nt
Cc1cc(N/N=C/c2ccc(O)cc2)c2cccc(C)c2n1	?	1.1%	nt	?	39.8µM*	-15.4
Nc1nonc1C(=O)NCCNC(=O)c1ccc(Cl)c(Cl)c1	17.4%	-0.5%	10.4%	-2.1%	7.1%	1.6
CSc1nc(N(C)CCO)c2sc3nc(-c4ccco4)c4c(c3c2n1)CCC4	-60.0%	23.8µM*	15.4%[0.0925 µM]	25.1µM*	50.1µM*	nt
CC(C)CC(COCc1ccc([N+](=O)[O-])cc1)N1CCN(C(=O)c2ccc(C(F)(F)F)cc2)CCC1=O (stereo not drawn)	25.4%	0.4%	50.1µM*	-19.9%	?	-5.1
COc1ccccc1N1C(=O)N(C(C)=O)C2C1Nc1ccccc1N2C (stereo not drawn)	-19.8%	-9.3%	7.08µM*	?	nt	nt
CCC(C)(C)n1nnnc1C(c1ccc(OC)c(OC)c1)N1CCN(c2cccc(OC)c2)CC1 (stereo not drawn)	-13.6%	0.8%	-1.6%[12.7 µM]	-32.0%	-35.1%	6.1
COc1ccc(NC(=O)Nc2ccccc2SC)cc1	28.9%	?	50.1µM*	-9.0%	-13.8%	2.0
COCCNC(=O)NC(=O)COC(=O)c1ccc2[nH]c3c(c2c1)CCCC3	19.1%	3.3%	-25.1%	-18.2%	-2.0%	-3.1
COC(=O)C=CSC(=S)C1CCCC1=N (stereo not drawn)	nt	?	nt	nt	nt	-17.1
Cn1c(=O)c(-c2cc(Br)ccc2N)nc2ccccc21	-19.7%	-1.1%	50.1µM*	?	-16.7%	2.4
COc1ccc(C(NCC(=O)Nc2c(C)cccc2C)c2ccccc2)cc1 (stereo not drawn)	28.2µM*	3.2%	?	20µM*	31.6µM*	3.5
Fc1ccc(-c2cn3cc(Cc4ccc(Cl)cc4)sc3n2)cc1	39.6%	nt	10.8%[59 µM]	-1.0%	-13.7%	nt
SMILES	HP1b binding inh	PLK1 PBD inh	G9a inh	JMJD2A Tudor	BAZ2B block	PI5P4K alpha inh
COc1ccc(Nc2nc(-c3ccc4c(c3)NC(=O)CO4)cs2)cc1	?	?	44.7µM*	?	-26.0%	1.0
COc1ccc(C2C(C#N)=C(N)Oc3n[nH]c(C)c32)cc1Cn1nc(C)c([N+](=O)[O-])c1C (stereo not drawn)	8.0%	-23.9%	10µM*	-30.4%	-8.3%	-20.6
O=C1c2ccccc2C(c2nnnn2Cc2ccccc2)N1CCc1ccc(O)cc1 (stereo not drawn)	nt	-0.8%	nt	nt	nt	1.0
Cc1ccc(C(C(=O)NCc2ccco2)N(C(=O)Cn2nnc3ccccc32)c2ccccc2)o1 (stereo not drawn)	-18.7%	-16.0%	44.7µM*	-33.8%	-7.6%	-6.2
COc1cccc(NC(C)C(=O)N2CC(C)OC(C)C2)c1 (stereo not drawn)	12.3%	-4.4%	nt	40.5%	1.9%	-6.5
O=C(N/N=C/c1ccc([N+](=O)[O-])o1)c1ccccc1NS(=O)(=O)c1cccs1	43.5%	?	-42.0%[59 µM]	?	-24.8%	-57.3*
O=[N+]([O-])c1ccc(O)c(C=Nc2ccc3c(c2)OCO3)c1	17.3%	5.5%	nt	-9.0%	-11.4%	-17.3
Nc1nc2ccccc2n1C(=O)c1ccccc1	36.4%	2.7%	nt	-10.7%	79.4µM*	-4.1
Cn1cccc1/C=N/n1c(-c2ccc(Cl)cc2Cl)n[nH]c1=S	-12.8%	-17.6%	?	79.4µM*	44.7µM*	-15.6
CCOc1cccc(C(=O)N(Cc2ccc(N(C)C)cc2)CC2CCCO2)c1 (stereo not drawn)	3.0%	nt	14.1µM*	?	50.1µM*	nt
Cc1ccc(C)c(C(=O)CSc2n[nH]c(-c3ccncc3)n2)c1	29.3%	-3.6%	-1.3%	89.1µM*	-3.9%	-2.8
COc1cc(C2/C(=C(/O)c3ccc(F)cc3)C(=O)C(=O)N2CCCC(=O)O)ccc1O (stereo not drawn)	0.0%	-6.3%	nt	?	56.2µM*	nt
Cc1ccc(-n2nnnc2SCC(=O)N(CC(C)C)c2c(N)n(CC(C)C)c(=O)[nH]c2=O)cc1	27.6%	-20.6%	-32.3%	-13.8%	-6.2%	-7.5
O=C(NCc1ccc2c(c1)OCO2)c1cccc(S(=O)(=O)N2CCOCC2)c1	28.2%	-2.6%	4.1%[12.7 µM]	-4.6%	-5.0%	nt
Cc1ccc(Cl)cc1N1CCN(C(=O)c2ccc3c(c2)N(Cc2ccc(F)cc2)CCS3)CC1	11.9%	nt	?	-30.5%	?	nt
Cn1ccc(C(=O)NC(=S)Nc2ccc([N+](=O)[O-])cc2O)n1	-3.0%	-22.6%	25.1µM*	-27.7%	-31.6%	-21.2

Source: PubChem (National Center for Advancing Translational Sciences (NCATS))
